The values that follow come from PubChem BioAssay (Tox21).

Results filed as inconclusive are left out. Entries that show only a call come without a potency. Activity calls are given as the source filed them. The call rests on the fitted dose curve; in most records, active means well fitted curve in the direction sought with a large enough effect in the repeat runs; inconclusive means weak or mixed curves; inactive means no such curve, though single readings can be large; an effect the other way counts as inactive or inconclusive.

Sequence of Nuclear receptor subfamily 1 group I member 2 (Homo sapiens) (O75469 whole entry, looked up): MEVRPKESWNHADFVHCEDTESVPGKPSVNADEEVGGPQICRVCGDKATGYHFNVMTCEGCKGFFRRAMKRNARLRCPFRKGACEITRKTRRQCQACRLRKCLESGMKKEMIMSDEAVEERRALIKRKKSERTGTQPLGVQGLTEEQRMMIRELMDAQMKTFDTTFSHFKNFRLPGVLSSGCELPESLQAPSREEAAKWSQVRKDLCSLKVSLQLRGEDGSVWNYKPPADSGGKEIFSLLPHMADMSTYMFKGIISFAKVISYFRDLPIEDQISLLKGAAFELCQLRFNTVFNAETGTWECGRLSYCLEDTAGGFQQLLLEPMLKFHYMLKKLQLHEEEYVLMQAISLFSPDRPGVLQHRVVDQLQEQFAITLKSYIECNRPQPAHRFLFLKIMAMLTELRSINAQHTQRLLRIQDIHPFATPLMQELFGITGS

System in one assay: not listed separately
Nature of the assay: Caspase-3/7 induction in CHO-K1 cells by small molecules, qHTS assay (AID 1346980). Further: nearly all actives have a fitted effect of over 15% in size. The following applies: CHO-K1 caspase-3/7 induction, Caspase-Glo luminescence, 17 h; series mostly up to 92.4 µM. An outline of the steps:
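Luminescent Caspase-Glo 3/7 read (30min, room temperature) quantified apoptosis induction. Cells were wild-type CHO-K1, treated with compound for 17hr at 37 C and 5% CO2.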
With `CC(C)(COC(=O)c1ccccc1)COC(=O)c1ccccc1`, the Potency entry is “inactive”.
The same measure, in the same setting: the same measure for `CC(C)=CCC/C(C)=C/CC/C(C)=C/CO`: “inactive”; for `CC(C)O.CC(C)O.CCOC(=O)/C=C(\C)O.CCOC(=O)/C=C(\C)O.[Ti]`: “inactive”.
On the same count and under the same terms, the same measure for `CO[C@@H]1[C@H](OC(=O)/C=C/C=C/C=C/C=C/C(=O)O)CC[C@]2(CO2)[C@H]1[C@@]1(C)O[C@@H]1CC=C(C)C`: “inactive”; for `CC(=O)OC[C@H]1O[C@@H](n2ncc(=O)[nH]c2=O)[C@H](OC(C)=O)[C@@H]1OC(C)=O`: “inactive”; for `CCCNCC(O)COc1ccccc1C(=O)CCc1ccccc1` (stereo not drawn): “inactive”.
On the same count and under the same terms, the same measure for `CCCn1cnc2c1c(=O)n(CCCCC(C)=O)c(=O)n2C`: “inactive”.

System in a further assay: not listed separately
Nature of the assay: Caspase-3/7 induction in HepG2 cells by small molecules, qHTS cell viability counter screen (AID 1346981). Further: nearly all actives have a fitted effect of over 30% in size. Further: potency means the concentration at half of the fitted maximal effect. The following applies: CellTiter-Fluor fluorescence, 17 h; series mostly up to 92.4 µM. Put shortly:
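Counter screen for cytotoxicity: HepG2 exposed 16 hr to compounds, then CellTiter-Fluor viability signal (fluorescence, 1 hr reagent incubation).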
Take `CCCCCCCC/C=C\CCCCCCCC(=O)OCC`: the Potency entry was “inactive”.
As for `CC(C)(COC(=O)c1ccccc1)COC(=O)c1ccccc1`, the Potency entry was “inactive”.
With `S=C([S-])NCCNC(=S)[S-].[Mn+2]`, the Potency result is “inactive”.
As to `CCOC(=O)C(F)(F)F`, the Potency entry was “inactive”.
Turning to `CCCCCCCN`, the Potency result was “inactive”.
With `c1ccc(-c2ccccn2)nc1`, the Potency entry is “inactive”.
On to `CC(C)=CCC/C(C)=C/CC/C(C)=C/CO`, for which the Potency entry was “inactive”.
Regarding `O=C(CS)Nc1ccccc1`, the Potency result was “inactive”.
`CO[C@@H]1[C@H](OC(=O)/C=C/C=C/C=C/C=C/C(=O)O)CC[C@]2(CO2)[C@H]1[C@@]1(C)O[C@@H]1CC=C(C)C`: the Potency entry was “inactive”.
For the compound `Nc1cccc(S(=O)(=O)c2cccc(N)c2)c1`, the Potency result is “inactive”.
The same measure, in the same setting: the value for `CCC(C)O` (stereo not drawn) was “inactive”; that for `NCC(=O)CCC(=O)O` was “inactive”; that for `CC(=O)OC[C@H]1O[C@@H](n2ncc(=O)[nH]c2=O)[C@H](OC(C)=O)[C@@H]1OC(C)=O` was “inactive”.
For `O=S(=O)(Oc1ccc(Cl)cc1)c1ccccc1`, the Potency result is “inactive”.
As to `CCO[C@H](Cc1ccc(OCCc2ccc(OS(C)(=O)=O)cc2)cc1)C(=O)O`, the Potency result was “inactive”.
As to `CCn1cc(C(=O)O)c(=O)c2cnc(N3CCNCC3)nc21`, the Potency entry is “inactive”.
Regarding `Cc1cccc(C)c1NC(=O)CN(CC(=O)O)CC(=O)O`, the Potency entry is “inactive”.
`COc1ccc2cccc(CCNC(C)=O)c2c1`: the Potency result is “inactive”.
Turning to `O=C(NCC1CN(c2ccc(N3CCOCC3=O)cc2)C(=O)O1)c1ccc(Cl)s1` (stereo not drawn), the Potency entry is “inactive”.
As to `CCO[Si](CCCCl)(OCC)OCC`, the Potency entry is “inactive”.
On the same count and under the same terms, the same measure for `CCCCC/C=C\C/C=C\CCCCCCCC(=O)NC(C)c1ccccc1` (stereo not drawn): “inactive”.
`C[N+]1(C)CCC(OC(=O)C(O)(c2ccccc2)C2CCCC2)C1` (stereo not drawn): the Potency result was “inactive”.
Consider `Brc1c2ccccc2c(Br)c2ccccc12`, for which the activity change, negative = cytotoxicity was 5.61% [at 8.39 µM] (inactive).
On to `Cc1cccc(C)c1OCC(=O)N[C@@H](Cc1ccccc1)[C@@H](O)C[C@H](Cc1ccccc1)NC(=O)[C@H](C(C)C)N1CCCNC1=O`, for which the Potency is 26.6 µM (active).
With `C=CC(=O)OCCOCCOC(=O)C=C`, the Potency is 61.4 µM (active).
For the compound `Cc1[nH]c(C)c(Cl)c(=O)c1Cl`, the activity change, negative = cytotoxicity was -0.581% [at 19 µM] (inactive).
For the compound `Cc1ccc(C(=O)Oc2ccc(C(O)CNC(C)(C)C)cc2OC(=O)c2ccc(C)cc2)cc1` (stereo not drawn), the Potency result was “inactive”.

The next assay concerns the target Nuclear receptor subfamily 1 group I member 2 (Homo sapiens) (UniProt O75469). Nature of the assay: Human pregnane X receptor (PXR) small molecule agonists, qHTS assay (AID 1346982). Further: nearly all actives have a fitted effect of over 35% in size. Further: potency means the concentration at half of the fitted maximal effect. The following applies: PXR-Luc HepG2, CYP3A4 luciferase reporter, 24 h; series mostly up to 92.4 µM. Put shortly:
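Luminescence (ONE-Glo, 30 min RT) after 24 hr compound exposure of PXR-Luc HepG2 cells; cells rested 5 hr post-plating in 5% charcoal-stripped FBS medium.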
Take `CCCCCCCC/C=C\CCCCCCCC(=O)OCC`: the Potency entry was “inactive”.
Same read-out and setting: the same measure for `CC(C)(COC(=O)c1ccccc1)COC(=O)c1ccccc1`: “inactive”.
Same read-out and setting: the same measure for `S=C([S-])NCCNC(=S)[S-].[Mn+2]`: 30.6 µM (active); for `CCOC(=O)C(F)(F)F`: “inactive”.
As for `c1ccc(-c2ccccn2)nc1`, the Potency is 24.3 µM (active).
Take `CC(C)=CCC/C(C)=C/CC/C(C)=C/CO`: the Potency was 43.3 µM (active).
For the compound `O=C(CS)Nc1ccccc1`, the Potency entry is “inactive”.
On to `CO[C@@H]1[C@H](OC(=O)/C=C/C=C/C=C/C=C/C(=O)O)CC[C@]2(CO2)[C@H]1[C@@]1(C)O[C@@H]1CC=C(C)C`, for which the Potency was 15.4 µM (active).
Still for that read-out and setting: the value for `NCC(=O)CCC(=O)O` was “inactive”.
Same read-out and setting: the value for `CC(=O)OC[C@H]1O[C@@H](n2ncc(=O)[nH]c2=O)[C@H](OC(C)=O)[C@@H]1OC(C)=O` was “inactive”; that for `Cc1nn(C)c(Oc2ccccc2)c1/C=N/OCc1ccc(C(=O)OC(C)(C)C)cc1` was 38.6 µM (active).
Regarding `O=S(=O)(Oc1ccc(Cl)cc1)c1ccccc1`, the Potency is 54.5 µM (active).
Consider `CCO[C@H](Cc1ccc(OCCc2ccc(OS(C)(=O)=O)cc2)cc1)C(=O)O`, for which the Potency result was “inactive”.
`CCn1cc(C(=O)O)c(=O)c2cnc(N3CCNCC3)nc21`: the Potency result was “inactive”.
Still for that read-out and setting: the value for `O=C(O)c1ccc(-n2nc(-c3ccccc3O)nc2-c2ccccc2O)cc1` was “inactive”.
In the case of `COc1ccc2cccc(CCNC(C)=O)c2c1`, the Potency entry was “inactive”.
In the case of `O=C(NCC1CN(c2ccc(N3CCOCC3=O)cc2)C(=O)O1)c1ccc(Cl)s1` (stereo not drawn), the Potency result was “inactive”.
Same read-out and setting: the value for `CCO[Si](CCCCl)(OCC)OCC` was “inactive”; that for `CCCCC/C=C\C/C=C\CCCCCCCC(=O)NC(C)c1ccccc1` (stereo not drawn) was 21.1 µM (active); that for `C[N+]1(C)CCC(OC(=O)C(O)(c2ccccc2)C2CCCC2)C1` (stereo not drawn) was “inactive”.
Consider `Brc1c2ccccc2c(Br)c2ccccc12`, for which the activation was 1.22% [at 8.39 µM] (inactive).
Consider `COc1cc(Cl)c(OC)cc1N`, for which the Potency was 48.6 µM (active).
With `C=CC(=O)OCCOCCOC(=O)C=C`, the Potency entry was “inactive”.
Consider `Cc1[nH]c(C)c(Cl)c(=O)c1Cl`, for which the activation is -7.31% [at 19 µM] (inactive).
